SMILES strings stand for the structures. The source made the active and inactive calls. Calls come from the whole dose curve; as a rule, active = well fitted curve in the direction sought with a large enough effect; inconclusive = small, poorly fitted or top-dose-only effect, or another doubt; inactive = no such curve, though single readings can be large or run the other way.

Chain of Thyrotropin receptor (Homo sapiens) (P16473 whole entry, looked up): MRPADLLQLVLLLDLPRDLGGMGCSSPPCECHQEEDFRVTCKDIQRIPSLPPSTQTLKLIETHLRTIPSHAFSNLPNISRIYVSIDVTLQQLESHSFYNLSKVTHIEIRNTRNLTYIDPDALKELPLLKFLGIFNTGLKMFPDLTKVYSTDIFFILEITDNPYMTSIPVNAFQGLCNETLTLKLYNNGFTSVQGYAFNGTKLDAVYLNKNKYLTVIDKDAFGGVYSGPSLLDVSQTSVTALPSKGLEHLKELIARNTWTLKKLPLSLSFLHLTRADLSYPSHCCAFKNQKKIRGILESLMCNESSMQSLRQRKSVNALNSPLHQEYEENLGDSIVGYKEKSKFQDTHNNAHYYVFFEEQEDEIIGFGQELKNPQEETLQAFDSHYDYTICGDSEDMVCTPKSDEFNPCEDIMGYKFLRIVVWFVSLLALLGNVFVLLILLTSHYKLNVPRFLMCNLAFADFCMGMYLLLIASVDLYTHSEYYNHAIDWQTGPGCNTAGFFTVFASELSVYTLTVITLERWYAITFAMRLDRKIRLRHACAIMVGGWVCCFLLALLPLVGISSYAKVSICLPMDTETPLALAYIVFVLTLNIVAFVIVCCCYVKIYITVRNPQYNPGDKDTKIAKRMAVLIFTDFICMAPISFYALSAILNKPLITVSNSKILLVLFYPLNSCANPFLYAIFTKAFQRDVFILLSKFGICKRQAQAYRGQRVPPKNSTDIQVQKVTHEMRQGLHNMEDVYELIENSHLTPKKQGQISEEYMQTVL

The target of the assay is Thyrotropin receptor (Homo sapiens) (UniProt P16473). Put plainly: qHTS Assay for Antagonists of the Thyroid Stimulating Hormone Receptor (AID 488980). The note with it: TSHR-expressing cells, cAMP antagonist read-out; series mostly up to 57.5 µM. From the text:
TSH is an alpha/beta heterodimeric glycoprotein hormone secreted from the anterior pituitary gland which belongs to the glycoprotein hormone family. The actions of TSH are mediated by a seven-transmembrane receptor, which upon TSH binding couples preferentially to the G-alpha (s) protein (Gs), resulting in activation of adenylate cyclase and increase in cyclic adenosine 3', 5' monophosphate (cAMP). The TSH receptor (THSR) is mainly expressed in thyroid follicular cells and regulates their growth and function. This cell based assay was conducted on a TSHR transfected HEK 293 cell line, measuring cAMP stimulation using antibody-based Homogeneous Time Resolved Fluorescence (HTRF).
Our goal is to identify small molecules that will inhibit (antagonize) the thyroid-stimulating hormone receptor (TSHR), a member of the 7 transmembrane-spanning receptor (7TMR) family of cell surface receptors. TSHR-mediated hyperthyroidism is important in thyroid pathology. The development of small molecule antagonists of TSHR may lead to therapeutic approaches for TSHR-mediated hyperthyroidism caused by constitutively activating mutations or stimulating auto-antibodies associated with Graves' disease. Graves' disease is the leading cause of hyperthyroidism and is caused by autoantibodies that stimulate TSHR (TsAbs) causing thyroid growth and unregulated overproduction of thyroid hormones and existing treatments have liabilities (agranulocytosis). In addition, TSHRs are known to be expressed in multiple extrathyroidal tissues including bone, brain, kidney, testis, fat and cells of the immune system but the role of the TSHR in these tissues is not clear. Therefore, TSHR antagonists/inverse agonists could be used as probes of extrathyroidal TSHR function. Finally, TSHR inverse agonists, which are a subclass of antagonists that inhibit agonist-independent (or basal or constitutive) TSHR signaling, could be used to inhibit TSH-independent signaling in patients with recurrent or metastatic thyroid cancer who are receiving thyroid hormone to suppress TSH.
An anti cAMP antibody contains a fluorescent cryptate tag (excitation 337 nm; emission 620 nm) and the acceptor is cAMP-d2 (excitation 620 nm; emission 665 nm). When antibody and cAMP-d2 interact and are excited by a 337 nm light, a FRET occurs resulting in emission at 665 nm. The assay is competition between cAMP-d2 and cAMP (from the cell lysate). The homogeneous protocol allows for one step dispense after stimulation that is automation friendly.
Step, Parameter, Value, Description
1, Cells, 3 uL, 2000 TSHR freshly harvested cells/well 1536 TC treated White solid bottom plate (Cells resuspended in 10 mM HEPES buffered HBSS and 70 uM RO 20-1724)
2, Compound, 23 nL, Libraries and controls
3, Compound, 1 uL, EC80 TSH (4 nM final)
5, Reagent, 2 uL, cAMP antibody diluted 1:20 in lysis buffer
6, Time, 30 minutes, Room temperature
7, Detector, HTRF settings, Viewlux
In general terms: Quantitative high-throughput screening tests each substance at several concentrations.
For the molecule `CC(C)C[C@H](N)CSSC[C@@H](N)CC(C)C`, the outcome was inactive. Regarding `CC[C@H](C)C(=O)O[C@H]1CCC=C2C=C[C@H](C)[C@H](CC[C@@H]3C[C@H](O)CC(=O)O3)C21` (stereo partly specified), the outcome was inactive. The result for `Cc1c(C)c2c(c(C)c1O)CCC(C)(CN1CCN(c3cc(N4CCCC4)nc(N4CCCC4)n3)CC1)O2` (stereo unspecified) reads “inactive”; that for `Nc1nc(Cl)nc2c1ncn2[C@@H]1O[C@H](COP(=O)(O)OP(=O)(O)OP(=O)(O)O)[C@H](O)[C@H]1O`, “inactive”.

As for `Nc1nc(Cl)nc2c1ncn2[C@@H]1O[C@H](CO)[C@H](O)[C@H]1O`, the outcome was inactive. For `CC(=O)SC1CC2=CC(=O)CC[C@]2(C)C2CC[C@@]3(C)[C@@H](CC[C@@]34CCC(=O)O4)C12` (stereo partly specified), the outcome was inactive. The result for `N#Cc1c(-c2ccccc2)no[n+]1[O-]` reads “inactive”; that for `N#CC(Cc1ccc(O)c(O)c1)C(=O)N1CCc2ccccc21` (stereo unspecified), “inactive”; that for `CCCCN1CCC(COC(=O)c2cc(Cl)c(N)c3c2OCCO3)CC1`, “inactive”. The result for `C#C[C@]1(O)CC[C@H]2C3CCC4=Cc5oncc5CC4(C)C3CCC21C` (stereo partly specified) reads “inactive”.

Take `CC(=O)O[C@]1(C(C)=O)CC[C@H]2C3C=C(Cl)C4=CC(=O)[C@@H]5C[C@H]5[C@]4(C)C3CC[C@@]21C` (stereo partly specified): the outcome was inactive. The result for `COc1cc2c(cc1O)CCC1C2CC[C@]2(C)[C@@H](O)CC[C@@H]12` (stereo partly specified) reads “inactive”; that for `C[C@]12C[C@H](O)C3[C@@H](CCC4=CC(=O)CC[C@@]43C)[C@@H]1CC[C@@H]2C(=O)CO` (stereo partly specified), “inactive”; that for `Cc1cc(N)c2ccccc2[n+]1CCCCCCCCCCCCCC[n+]1c(C)cc(N)c2ccccc21`, “inactive”. As for `CN1CCN(CC/C=C2/c3ccccc3Sc3ccc(S(=O)(=O)N(C)C)cc32)CC1`, the outcome was inactive.

With `O=S(=O)(O)C1CCNCC1`, the outcome was inactive.

(Values after PubChem BioAssay (NCATS).)
